Source: PubChem (National Center for Advancing Translational Sciences (NCATS))
In the library only some 9.2% were active in any assay of this set; here they are far more common.
ELG1 genotox – qHTS screen for small molecules that induce genotoxicity in human embryonic kidney (HEK293T) cells expressing luciferase-tagged ELG1; 1.3% of 330,000 active; AID 504466, 2011; Potency, µM (series often up to 46 µM), inactives show top-dose activity change, positive = activation, usual class: activators; HEK293T ELG1-luciferase reporter, luminescence, 16 h; note: % of control where 0% means no effect; nearly all actives have a fitted effect of over 60% in size
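Quantitative HTS format in 1536-well plates. HEK293T ELG1-luciferase reporter cells receive test compound and are incubated 16 hr at 37 °C, 5% CO2; ONE-Glo added, 30 min room temperature, then luminescence read.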
ELG1 repair inh – qHTS screen for small molecules that inhibit ELG1-dependent DNA repair in human embryonic kidney (HEK293T) cells expressing luciferase-tagged ELG1; HEK293T ELG1-luciferase reporter, luminescence, 16 h; DNA damage induced by 5-fluorouridine; Potency, µM (highest dose often 46.1 µM), for inactives: top-dose activity change, negative = inhibition, hits mostly inhibitors; 2.3% of 330,000 active; note: % is set by controls: 0 for no effect and ±100 for the full control effect; nearly all actives have a fitted effect of over 55% in size
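Overnight (16 hr) co-exposure of 2,000 cells/well to 5-fluorouridine and compound at 37 °C preceded detection. Luciferase was quantified via ONE-Glo luminescence; loss of signal denotes inhibition.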
FLuc modulator – qHTS profiling assay for firefly luciferase inhibitor/activator using purifed enzyme and Km concentrations of substrates (counterscreen for miR-21 project); AID 588342, 2011; 6.9% of 360,000 active; purified FLuc, Km substrates, luminescence inhibition; Potency, µM (doses to about 57.5 µM), for inactives: top-dose activity change, negative = inhibition, usual class: inhibitors; Luciferin 4-monooxygenase (Photinus pyralis), P08659;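 note: plate controls were vehicle for no effect and reference inhibitor for full effect; nearly all actives have a fitted effect of over 55% in size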
Target sequence (P08659 whole entry, looked up): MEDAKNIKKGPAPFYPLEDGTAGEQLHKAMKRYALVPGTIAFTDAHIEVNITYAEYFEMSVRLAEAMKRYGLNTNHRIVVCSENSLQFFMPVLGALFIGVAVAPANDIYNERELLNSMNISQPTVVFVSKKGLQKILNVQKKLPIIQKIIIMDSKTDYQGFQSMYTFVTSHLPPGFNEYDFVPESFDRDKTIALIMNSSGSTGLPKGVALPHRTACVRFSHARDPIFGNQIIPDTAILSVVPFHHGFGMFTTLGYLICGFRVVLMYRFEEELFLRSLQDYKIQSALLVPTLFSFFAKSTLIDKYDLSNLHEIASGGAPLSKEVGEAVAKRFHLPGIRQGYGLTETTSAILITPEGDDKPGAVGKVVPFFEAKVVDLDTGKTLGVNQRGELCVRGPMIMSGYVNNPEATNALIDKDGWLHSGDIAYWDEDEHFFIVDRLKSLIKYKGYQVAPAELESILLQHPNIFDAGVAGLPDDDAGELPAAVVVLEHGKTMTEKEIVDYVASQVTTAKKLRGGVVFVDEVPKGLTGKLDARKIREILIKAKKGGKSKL
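Purified P. pyralis luciferase (10nM final) with 10uM D-luciferin and 10uM ATP (Km levels) in 50mM Tris acetate pH 7.5, 10mM Mg acetate, 0.01% Tween-20, 0.05% BSA; qHTS 6-point titration, ~60 µM downward; luminescence read.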
Rab9 prom act – qHTS Assay for Rab9 Promoter Activators; Potency, µM (series often up to 9.22 µM), inactives show at the highest dose activation, negative = inhibition, hits mostly activators; Huh7 Rab9 promoter-luciferase reporter, luminescence, 24 h; AID 485297, 2010; 2.8% of 320,000 active; note: % of control where 0% means no effect; nearly all actives have a fitted effect of over 60% in size
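Huh7 cells stably carrying a Rab9 promoter-luciferase reporter, 1500 cells per well in OP-MEM I with 10% FBS, treated with compound 24 hours at 37C. Luciferase activity read by luminescence after 10 minutes with Amplite reagent.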
NPC1 promoter act – qHTS Assay for NPC1 Promoter Activators; Huh7 NPC1 promoter luciferase reporter, 24 h; Potency, µM (top dose mostly 9.22 µM), inactives show at the top dose activation, usual class: activators; 2.4% of 320,000 active; AID 485313, 2010; note: % of control where 0% means no effect; nearly all actives have a fitted effect of over 60% in size
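Huh7 reporter cells (NPC1 promoter driving luciferase) are dosed with compound for 24 h at 37 °C, 5% CO2; luciferase detection reagent is then added and luminescence measured after 10 min at ambient temperature.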
SMN2 splice up – qHTS Assay for Enhancers of SMN2 Splice Variant Expression; HEK293 SMN2-luciferase splicing reporter, luminescence, 30-36 h; Potency, µM (top dose mostly 46.1 µM), for inactives: top-dose activity change, positive = activation, hits mostly activators; 2.8% of 210,000 active; note: % of control where 0% means no effect; nearly all actives have a fitted effect of over 55% in size
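HEK293 cells carry an SMN2 minigene-luciferase reporter in which exon 7 inclusion puts luciferase in frame. Cells were seeded at 2000 cells/well, attached for 10-12 hours, then exposed to compounds for 30-36 hours at 37C before ONE-Glo luminescence.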
Active calls of the source: *; ? = inconclusive; / = no result shown; [ ] = remark or other dose. Calls come from the whole dose curve; as a rule, active = well fitted curve in the direction sought with a large enough effect; inconclusive = small, poorly fitted or top-dose-only effect, or another doubt; inactive = no such curve, though single readings can be large; an effect the other way counts as inactive or inconclusive. Potency is the fitted concentration of half-maximal effect.

SMILES | ELG1 genotox | ELG1 repair inh | FLuc modulator | Rab9 prom act | NPC1 promoter act | SMN2 splice up
Cc1cc2c(cc1C)NC1=C(N2)OC(c2cccc(O)c2)C1=O (stereo not drawn) | 6% | -16% | ? | -3% | -1% | /
C=Cn1c(C(=O)O)ccc1-c1ccc(CC)cc1 | 7% | ? | 21µM* | 0% | 7% | /
CC(=O)c1c(C)[nH]c(C2=NNC(=NC(C)(C)C)SC2)c1C | 15µM* | ? | 24µM* | 1.6µM* | 1.8µM* | 13µM*
COc1ccc(C2CC(c3ccc4ccccc4c3OC(C)=O)=NN2C(C)=O)cc1 (stereo not drawn) | ? | ? | -1% | 4µM* | 4µM* | /
CCCn1c(N)c(C(=O)CSc2nc3ccccc3s2)c(=O)[nH]c1=O | -12% | ? | -3% | 16% | 9% | 13µM*
CCOC(=O)N1CCc2c(sc(NCc3cccc(F)c3)c2C(=O)Nc2ccc(OC)cc2OC)C1 | / | / | 15µM* | / | / | /
CC(/C=N/NC(=O)c1cnccn1)=C\c1ccco1 | ? | ? | 12µM* | ? | ? | /
COc1ccc(-c2ccc3c(N)c(C(=O)Nc4cc(F)ccc4C)sc3n2)cc1 | / | / | ? | / | / | -3%
COc1cccc(N2CC(NC(=O)c3ccc(S(=O)(=O)N4CCOCC4)cc3)CC2=O)c1 (stereo not drawn) | / | / | -1% | / | / | /
Cc1ccc(/C=N/NC(=O)c2ccoc2C)o1 | 16% | ? | ? | ? | 29% | ?
Cc1ccc(NC(=O)c2cnccn2)cc1C | ? | ? | 11µM* | 3.2µM* | 3.2µM* | /
Cc1ccc2nc(C(F)C(F)(F)F)[nH]c2c1 (stereo not drawn) | 7% | ? | 19µM* | 1% | -4% | /
Cc1nc2c3ccccc3nc(SCC(=O)c3ccc(Cl)cc3)n2n1 | -4% | -20% | 0% | -13% | 0% | -8%
CC(C)CN(C(=O)COC(=O)C12CC3CC(CC(C3)C1)C2)c1c(N)n(Cc2ccccc2)c(=O)[nH]c1=O | -12% | 8% | -2% | -13% | -7% | /
CCOC(=O)c1c(C)[nH]c(CCC(=O)NCc2cccc(OC)c2)c1C | / | / | -6% | / | / | /
O=C(CCCC(=O)OCC(=O)c1ccc(F)cc1)Nc1cc(C(F)(F)F)ccc1Cl | 2% | 11% | 12µM* | -1% | 2% | 20%
CCC(=C(CC)c1ccc(O)cc1)c1ccc(O)cc1 | / | / | / | / | / | -24%[20.6 µM]
CCOc1ccc(NC(=O)CN(C)C(=O)CSCc2cccc(C)c2)cc1OCC | -2% | -17% | 6% | 1% | -5% | /
COc1ccccc1C1OC2=C(Nc3ccc([N+](=O)[O-])cc3N2)C1=O (stereo not drawn) | -11% | 23µM* | -1% | -7% | 1% | /
COc1cccc(SCc2noc(C(=O)NC(C)C)c2C(=O)NC(C)C)c1 | 0% | -8% | 0% | -2% | -2% | /
Cc1ccccc1C(=O)NC(=S)NCCc1ccccc1 | -1% | 24% | -4% | -2% | -1% | 2%
COc1cccc(C(=O)NCCSc2c(C)[nH]c3ccccc23)c1OC | -12% | 23µM* | 1% | 0% | -4% | /
CCOc1ccc(NC(=O)COc2ccc(-n3cnnn3)cc2)cc1 | -2% | ? | 6% | 2% | -9% | /
Cc1cc(=O)n(CC(=O)NCc2ccc(OC(C)C)cc2)c2c1c(C)nn2-c1cccc(F)c1 | / | / | -6% | / | / | /
